# In PubChem BioAssay (EPA / NIEHS):
# Records with an inconclusive call do not appear. Active and inactive are the calls of the source. The calls were made as follows: active = hit-call score of the fitted dose curve at least 0.9, where 1 is the maximum; inconclusive = response in the unintended direction; inactive = score below 0.9.
# Key:
# [1] = target: human Peroxisome Proliferator-activated Receptor alpha (PPARa), PPARA (gene 5465) (UniProt Q07869); test: NVS_NR_hPPARa: NovaScreen (NVS) Nuclear Receptor Binding Assay for human Peroxisome Proliferator-activated Receptor alpha (PPARa) (AID 2283359);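 also: activity means loss of TR-FRET signal versus DMSO baseline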
# Sequence of human Peroxisome Proliferator-activated Receptor alpha (PPARa), PPARA (gene 5465) (Q07869 whole entry, looked up): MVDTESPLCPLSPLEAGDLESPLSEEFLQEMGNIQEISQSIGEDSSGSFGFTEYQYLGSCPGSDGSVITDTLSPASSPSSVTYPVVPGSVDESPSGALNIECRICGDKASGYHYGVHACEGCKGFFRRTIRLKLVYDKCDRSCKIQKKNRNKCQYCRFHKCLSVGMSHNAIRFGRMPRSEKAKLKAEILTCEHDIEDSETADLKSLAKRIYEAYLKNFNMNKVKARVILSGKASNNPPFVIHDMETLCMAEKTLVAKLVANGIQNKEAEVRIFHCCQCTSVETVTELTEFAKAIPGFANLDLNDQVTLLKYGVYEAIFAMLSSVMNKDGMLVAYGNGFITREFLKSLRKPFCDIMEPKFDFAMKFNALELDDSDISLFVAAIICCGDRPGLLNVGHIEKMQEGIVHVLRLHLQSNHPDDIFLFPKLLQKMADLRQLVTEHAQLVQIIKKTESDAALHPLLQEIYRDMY
# Method in brief: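 Loss of TR-FRET binding signal relative to DMSO was measured 1 h after chemical addition to extracted receptor protein. Chemicals were first tested in duplicate at 25 uM, and actives were followed up in concentration series.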
# [2] = target: Glucocorticoid receptor (Homo sapiens) (UniProt P04150); test: NVS_NR_hGR: NovaScreen (NVS) Nuclear Receptor Binding Assay for human Glucocorticoid Receptor (GR) (AID 2283363);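 also: activity is loss of specific radioligand binding signal relative to DMSO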
# Sequence of Glucocorticoid receptor (Homo sapiens) (P04150 whole entry, looked up): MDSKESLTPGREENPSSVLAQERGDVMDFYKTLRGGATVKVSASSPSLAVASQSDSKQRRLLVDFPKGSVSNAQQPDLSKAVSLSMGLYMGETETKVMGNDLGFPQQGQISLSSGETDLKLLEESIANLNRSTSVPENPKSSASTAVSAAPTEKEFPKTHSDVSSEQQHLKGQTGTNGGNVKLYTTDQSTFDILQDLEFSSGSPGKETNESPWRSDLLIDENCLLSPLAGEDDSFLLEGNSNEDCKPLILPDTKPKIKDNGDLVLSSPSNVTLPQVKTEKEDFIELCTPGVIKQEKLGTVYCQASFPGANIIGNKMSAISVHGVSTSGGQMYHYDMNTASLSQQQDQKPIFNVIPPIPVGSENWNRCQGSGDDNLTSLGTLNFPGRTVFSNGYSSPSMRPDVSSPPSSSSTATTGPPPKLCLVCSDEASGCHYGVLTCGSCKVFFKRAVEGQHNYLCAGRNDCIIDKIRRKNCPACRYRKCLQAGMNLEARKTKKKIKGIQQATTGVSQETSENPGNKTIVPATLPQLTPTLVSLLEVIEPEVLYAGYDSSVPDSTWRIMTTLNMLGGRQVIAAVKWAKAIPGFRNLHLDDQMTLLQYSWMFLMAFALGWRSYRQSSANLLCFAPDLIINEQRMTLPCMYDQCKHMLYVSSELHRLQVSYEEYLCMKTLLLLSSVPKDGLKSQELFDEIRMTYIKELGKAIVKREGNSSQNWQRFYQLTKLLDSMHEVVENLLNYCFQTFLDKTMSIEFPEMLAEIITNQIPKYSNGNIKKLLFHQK
# Method in brief: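 Compounds first tested in duplicate at 25 uM, actives followed up in concentration series. Binding to extracted GR protein measured as competitive radioligand displacement, filter scintillation read 16 h post-dosing, normalised to DMSO.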
# [3] = target: rat Androgen Receptor (AR), Ar (gene 24208) (UniProt P15207); test: NVS_NR_rAR: NovaScreen (NVS) Nuclear Receptor Binding Assay for rat Androgen Receptor (AR) (AID 2283366)
# Method in brief: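 Actives from a duplicate single-concentration (25 uM) primary run went on to concentration series. Displacement of radioligand was counted by filtration and scintillation, 18 h post-dose, using prostate extracts from testosterone-pretreated rats, with DMSO as baseline.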
# [4] = target: human Thyroid Receptor Alpha (TRa), THRA (gene 7067) (UniProt P10827); test: NVS_NR_hTRa_Antagonist: NovaScreen (NVS) Nuclear Receptor Binding Assay for human Thyroid Receptor Alpha Antagonism (TRa) (AID 2283362);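 also: activity is loss of signal relative to DMSO baseline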
# Sequence of human Thyroid Receptor Alpha (TRa), THRA (gene 7067) (P10827 whole entry, looked up): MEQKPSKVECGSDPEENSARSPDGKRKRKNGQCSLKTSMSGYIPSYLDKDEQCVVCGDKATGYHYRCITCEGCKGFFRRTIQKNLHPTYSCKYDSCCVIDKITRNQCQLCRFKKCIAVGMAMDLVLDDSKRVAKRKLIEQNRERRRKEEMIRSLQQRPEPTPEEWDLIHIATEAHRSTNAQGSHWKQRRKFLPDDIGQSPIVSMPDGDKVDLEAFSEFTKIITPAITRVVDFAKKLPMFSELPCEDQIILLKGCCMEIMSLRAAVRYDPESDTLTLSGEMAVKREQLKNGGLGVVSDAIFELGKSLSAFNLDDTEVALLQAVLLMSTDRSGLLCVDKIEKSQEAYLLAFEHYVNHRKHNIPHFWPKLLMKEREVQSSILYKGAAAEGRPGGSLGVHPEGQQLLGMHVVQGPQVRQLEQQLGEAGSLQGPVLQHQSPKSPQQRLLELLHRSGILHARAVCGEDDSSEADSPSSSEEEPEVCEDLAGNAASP
# Method in brief: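 In this biochemical format, receptor protein is dosed with chemical and read after 1 hour via AlphaLISA. Decreases from the DMSO baseline indicate antagonist activity; screening used 25 uM in duplicate before concentration-response confirmation.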
# [5] = target: Estrogen receptor beta (Homo sapiens) (UniProt Q92731); test: OT_ER_ERbERb_0480: Odyssey Thera (OT) 8-hour HEK293T Protein-Complementation Assay for Estrogen Receptor-beta/-beta Homodimer (AID 2283357);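 also: active means signal gain over DMSO baseline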
# Sequence of Estrogen receptor beta (Homo sapiens) (Q92731 whole entry, looked up, the tested form may be a part): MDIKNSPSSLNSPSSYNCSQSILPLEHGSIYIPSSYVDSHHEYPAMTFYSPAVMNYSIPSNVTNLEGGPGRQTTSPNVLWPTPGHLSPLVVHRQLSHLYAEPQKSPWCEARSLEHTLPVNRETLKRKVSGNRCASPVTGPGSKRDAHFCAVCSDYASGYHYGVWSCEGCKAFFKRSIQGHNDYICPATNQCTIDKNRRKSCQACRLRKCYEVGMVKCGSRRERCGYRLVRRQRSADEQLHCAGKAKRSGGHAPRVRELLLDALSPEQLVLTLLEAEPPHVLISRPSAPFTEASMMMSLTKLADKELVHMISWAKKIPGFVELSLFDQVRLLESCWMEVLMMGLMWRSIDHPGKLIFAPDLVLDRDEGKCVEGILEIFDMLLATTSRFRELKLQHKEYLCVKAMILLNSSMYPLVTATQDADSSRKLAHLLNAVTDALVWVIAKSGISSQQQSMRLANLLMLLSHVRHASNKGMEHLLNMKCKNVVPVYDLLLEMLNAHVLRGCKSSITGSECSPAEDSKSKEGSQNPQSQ
# Method in brief: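 ER-beta LBD homodimer PCA stably expressed in HEK293T; 8 h compound exposure, then formaldehyde fixation and Draq5 staining. Gain in nuclear/cytoplasmic fluorescence intensity versus DMSO vehicle, read on laser scanning cytometer.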
# [6] = target: Peroxisome proliferator-activated receptor gamma (Homo sapiens) (UniProt P37231); test: NVS_NR_hPPARg: NovaScreen (NVS) Nuclear Receptor Binding Assay for human Peroxisome Proliferator-activated Receptor gamma (PPARg) (AID 2283370)
# Sequence of Peroxisome proliferator-activated receptor gamma (Homo sapiens) (P37231 whole entry, looked up): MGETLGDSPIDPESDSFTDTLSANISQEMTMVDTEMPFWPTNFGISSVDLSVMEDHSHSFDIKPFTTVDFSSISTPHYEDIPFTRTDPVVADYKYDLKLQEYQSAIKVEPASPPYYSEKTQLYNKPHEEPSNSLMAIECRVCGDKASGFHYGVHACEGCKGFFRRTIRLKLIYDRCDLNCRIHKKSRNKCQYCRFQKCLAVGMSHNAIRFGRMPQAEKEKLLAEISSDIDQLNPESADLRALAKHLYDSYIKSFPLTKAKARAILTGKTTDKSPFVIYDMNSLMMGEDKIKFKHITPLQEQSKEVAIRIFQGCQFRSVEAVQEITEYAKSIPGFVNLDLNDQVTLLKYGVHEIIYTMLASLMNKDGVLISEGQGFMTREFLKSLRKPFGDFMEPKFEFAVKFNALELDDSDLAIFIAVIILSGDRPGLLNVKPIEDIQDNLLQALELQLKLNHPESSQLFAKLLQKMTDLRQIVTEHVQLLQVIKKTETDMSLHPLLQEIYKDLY
# Method in brief: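 Extracted receptor protein, cell-free; compound incubated 2 h then fluorescence polarization read. Baseline: DMSO. Actives from 25 uM duplicate screen re-run across concentrations.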
# [7] = target: Androgen Receptor/SRC-1 Co-activator, AR (gene 367) (UniProt P10275); test: OT_AR_ARSRC1_0960: Odyssey Thera (OT) 16-hour HEK293T Protein-Complementation Assay for Androgen Receptor/SRC-1 Co-activator (AID 2283353);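 also: actives raise the signal above DMSO so potency reflects increased AR and SRC-1 complex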
# Sequence of Androgen Receptor/SRC-1 Co-activator, AR (gene 367) (P10275 whole entry, looked up, the tested form may be a part): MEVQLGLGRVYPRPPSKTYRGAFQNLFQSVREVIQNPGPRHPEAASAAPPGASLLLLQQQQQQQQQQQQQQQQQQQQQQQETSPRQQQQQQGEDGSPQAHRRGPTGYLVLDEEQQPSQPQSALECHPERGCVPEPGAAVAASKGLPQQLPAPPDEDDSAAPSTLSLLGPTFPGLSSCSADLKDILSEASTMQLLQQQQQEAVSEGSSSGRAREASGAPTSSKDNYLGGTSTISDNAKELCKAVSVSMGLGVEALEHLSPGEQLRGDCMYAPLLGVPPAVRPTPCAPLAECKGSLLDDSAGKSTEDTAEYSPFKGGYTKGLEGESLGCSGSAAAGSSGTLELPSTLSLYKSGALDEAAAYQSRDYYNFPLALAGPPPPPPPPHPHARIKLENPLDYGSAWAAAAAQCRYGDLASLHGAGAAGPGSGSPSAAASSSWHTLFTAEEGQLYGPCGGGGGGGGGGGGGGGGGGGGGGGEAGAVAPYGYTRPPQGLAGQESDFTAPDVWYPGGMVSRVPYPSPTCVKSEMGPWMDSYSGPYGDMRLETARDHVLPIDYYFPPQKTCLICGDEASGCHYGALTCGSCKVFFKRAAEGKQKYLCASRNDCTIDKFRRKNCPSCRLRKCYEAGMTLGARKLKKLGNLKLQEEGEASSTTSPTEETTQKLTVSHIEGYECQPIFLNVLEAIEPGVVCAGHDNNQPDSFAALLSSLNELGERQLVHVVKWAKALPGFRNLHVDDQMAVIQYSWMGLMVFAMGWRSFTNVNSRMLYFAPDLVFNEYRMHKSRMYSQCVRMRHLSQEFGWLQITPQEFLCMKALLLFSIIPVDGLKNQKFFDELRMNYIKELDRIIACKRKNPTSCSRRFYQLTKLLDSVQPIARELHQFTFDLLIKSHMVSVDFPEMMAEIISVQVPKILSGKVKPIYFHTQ
# Method in brief: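 Sixteen-hour cell assay: Venus halves fused to AR and SRC-1 in HEK293T report binding. Images at 488/635 nm give an N/C ratio in the 488 nm channel over ≥400 cells, analysed as signal increase over DMSO.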
# [8] = target: Androgen Receptor/SRC-1 Co-activator, AR (gene 367) (UniProt P10275); test: OT_AR_ARSRC1_0480: Odyssey Thera (OT) 8-hour HEK293T Protein-Complementation Assay for Androgen Receptor/SRC-1 Co-activator (AID 2283354);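 also: hits raise the complementation signal above DMSO so AC50 marks enhancers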
# Method in brief: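 Reconstituted split-Venus YFP signal from AR–SRC-1 interaction, read by imaging 8 h post-dose in stable HEK293T lines. The 488 nm nucleus-to-cytoplasm ratio (≥400 cells/image) was fitted upward against DMSO.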
# [9] = target: Agonist Androgen Response Element (ARE), AR (gene 367) (UniProt P10275); test: OT_AR_ARELUC_AG_1440: Odyssey Thera (OT) 24-hour CHO-K1 Luciferase Assay for Agonist Androgen Response Element (ARE) (AID 2283379)
# Sequence of Agonist Androgen Response Element (ARE), AR (gene 367) (P10275 whole entry, looked up): as the sequence (P10275 whole entry, looked up, the tested form may be a part) above
# Method in brief: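 Readout: luciferase bioluminescence from CHO-K1 ARE-luc cells, measured 24 h post-dosing; agonism = increased mean luminescence vs DMSO controls, fitted in positive direction.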
# [10] = target: rat Mineralocorticoid Receptor (MR), Nr3c2 (gene 25672) (UniProt P22199); test: NVS_NR_rMR: NovaScreen (NVS) Nuclear Receptor Binding Assay for rat Mineralocorticoid Receptor (MR) (AID 2283355)
# Method in brief: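 Primary HTS ran in duplicate at a single 25 uM concentration, with concentration-series follow-up for actives. Receptor source: adrenalectomized rat brain supernatant, cell-free. Radioligand displacement read by scintillation at 24 h, relative to DMSO baseline.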
# [11] = target: Nuclear receptor subfamily 1 group I member 2 (Homo sapiens) (UniProt O75469); test: NVS_NR_hPXR: NovaScreen (NVS) Nuclear Receptor Binding Assay for human Pregnane X Receptor (PXR) (AID 2283365);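 also: a drop in FRET signal versus DMSO baseline means the compound binds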
# Sequence of Nuclear receptor subfamily 1 group I member 2 (Homo sapiens) (O75469 whole entry, looked up): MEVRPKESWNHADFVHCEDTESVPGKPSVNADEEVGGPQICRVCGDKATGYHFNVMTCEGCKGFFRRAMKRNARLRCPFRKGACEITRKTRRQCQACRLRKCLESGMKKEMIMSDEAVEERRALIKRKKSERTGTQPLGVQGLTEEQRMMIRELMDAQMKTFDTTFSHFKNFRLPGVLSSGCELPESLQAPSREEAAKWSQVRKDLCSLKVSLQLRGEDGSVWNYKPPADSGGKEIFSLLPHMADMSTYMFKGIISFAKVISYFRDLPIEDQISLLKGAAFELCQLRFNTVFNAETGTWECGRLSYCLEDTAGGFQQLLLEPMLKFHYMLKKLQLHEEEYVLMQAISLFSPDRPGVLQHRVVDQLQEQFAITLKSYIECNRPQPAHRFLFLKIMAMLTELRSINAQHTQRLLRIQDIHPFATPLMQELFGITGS
# Method in brief: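 Read-out: TR-FRET, human PXR, 2 h post-dosing, cell-free. Loss of signal vs DMSO taken as binding activity; 25 uM primary, concentration series secondary.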
compound,measurement,setting,value
CCCCC[Si](OCC)(OCC)OCC,outcome,[1],inactive
CCCCCCCCCCCCCOS(=O)(=O)O,AC50,[1],2100 nM (active)
same,AC50,[2],2940 nM (active)
same,AC50,[3],1700 nM (active)
O=Nc1ccc(Nc2ccccc2)cc1,AC50,[4],17600 nM (active)
CCCCCCCCCCCCCCCC(=O)OC[C@H](O)[C@H]1OC(=O)C(O)=C1O,outcome,[4],inactive
O=C(Oc1ccccc1)c1ccc(O)cc1,AC50,[5],2420 nM (active)
same,outcome,[6],inactive
CCCOCC(C)O (stereo unspecified),outcome,[7],inactive
same,outcome,[8],inactive
same,outcome,[9],inactive
CC(C)=CCC[C@](C)(O)[C@@H]1CC=C(C)CC1,outcome,[5],inactive
O=C[C@@H](O)[C@H](O)[C@H](O)CO,outcome,[7],inactive
same,outcome,[5],inactive
same,outcome,[6],inactive
same,AC50,[9],1260 nM (active)
C=CCOc1nc(OCC=C)nc(OCC=C)n1,outcome,[5],inactive
CC1(C)C(=O)N(Br)C(=O)N1Cl,outcome,[5],inactive
CC(=O)O[C@]1(C(C)=O)CC[C@H]2[C@@H]3C[C@H](C)C4=CC(=O)CC[C@]4(C)[C@H]3CC[C@@]21C,AC50,[10],569 nM (active)
same,AC50,[2],1.14 nM (active)
CCCCCCCCCCN,outcome,[5],inactive
O=C(O)c1ccc([N+](=O)[O-])cc1,outcome,[5],inactive
CCC(=O)/C=C/C1C(C)=CCCC1(C)C (stereo unspecified),outcome,[5],inactive
same,outcome,[11],inactive
CCCCCOC(=O)CCC,outcome,[5],inactive
same,outcome,[1],inactive
C=CC(C)(O)CCC=C(C)CCC=C(C)C (stereo unspecified),outcome,[5],inactive
CCCCC(CC)COC(=O)/C=C\C(=O)OCC(CC)CCCC (stereo unspecified),AC50,[7],75500 nM (active)
same,outcome,[5],inactive
same,outcome,[6],inactive
CC(C)=CCCC(C)=CCCC(C)=CCO,outcome,[5],inactive
same,outcome,[11],inactive
CCCC/C=C\CCCCCCCCCC=O,outcome,[5],inactive
same,outcome,[11],inactive
same,outcome,[6],inactive
C=O,outcome,[5],inactive
